# A selection: hits, their analogues and other compounds. The true share with any hit is near 6.3%.
# MK inhibit: S. pneumoniae MK inhibitors, primary screen, biochemical, PK/LDH-coupled NADH absorbance; mevalonate kinase [Streptococcus pneumoniae D39]; purified MK, PK/LDH-coupled NADH absorbance 340 nm; inhibition, % at 10 µM; hit rate 0.48% among 65,000;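 active = ranked among the strongest by inhibition in the single 10 µM screen, a fixed top-ranked set picked for dose follow-up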
# NADH enzymes: inhibitors of PK/LDH coupling enzymes, profiling panel, artefact control, biochemical, MLSMR library. coupled PK/LDH NADH assays, four targets. IC50, µM (doses to about 10 µM). hit rate 0.02% among 65,000. AID 774, 2007;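 active = single-dose screening hits from any of four coupled enzyme assays that gave an IC50 when retested across doses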;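 note: the DPM-DC format reads NADH fluorescence rather than 340 nm absorbance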
# Fluor 339 460: intrinsic fluorescence of library compounds, ex339/em460 – biochemical, MLSMR library, data from DPM-DC assay, artefact control, profiling panel; compound autofluorescence, ex339/em460 nm, NADH buffer; hits give high values; 1 = no-compound wells, NADH background; fluorescence fold increase at 10 µM; hit rate 5.5% among 65,000;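 active = at 10 µM, mean starting fluorescence two-fold or more over control wells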;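 note: signal is the first read of a kinetic run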
# DPM-DC inhibit: S. pneumoniae DPM-DC inhibitors, primary screen, biochemical, PK/LDH-coupled NADH fluorescence; purified DPM-DC; calls only at 10 µM; hit rate 0.49% among 65,000; AID 556, 2006;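 active = the 320 compounds with the highest percent inhibition in the single-dose primary screen, excluding strongly autofluorescent ones, cut at about 32% in these data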;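 note: kinetic rate of NADH fluorescence loss reporting ADP formed by the decarboxylase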
# Abs 340nm: compound light absorbance at 340 nm, profiling panel, artefact control, biochemical, MLSMR library, data from PS, PMK, MK assays; 65,000 tested, under 10 active; compound absorbance at 340 nm, fold over control; fold change at 10 µM;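 active = at 10 µM dose, initial 340 nm absorbance at least 2 fold that of control wells; inactive = change under 2 fold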;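 note: initial absorbance extrapolated from kinetic A340 decline of NADH oxidation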
# PMK inhibit: S. pneumoniae PMK inhibitors, primary screen, biochemical, mevalonate pathway, pilot trial included. phosphomevalonate kinase (Streptococcus pneumoniae D39). purified PMK, PK/LDH-coupled NADH absorbance 340 nm. AID 539, 2006. hit rate 0.49% among 65,000. inhibition, % at 10 µM;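 active = top-ranked compounds by inhibition in the single 10 µM screen, taking a fixed number of the strongest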
# Numbers stand for hits; . = inactive; / = not tested or not shown; + = active, no number.
SMILES,MK inhibit,NADH enzymes,Fluor 339 460,DPM-DC inhibit,Abs 340nm,PMK inhibit
CCOC(=O)C(C)Oc1ccc2c(C)cc(=O)oc2c1C(C)=O (configuration not stated),.,.,.,.,.,.
Cc1cccn2c(=O)c3cc(C#N)c(=N)n(CCN4CCOCC4)c3nc12,.,.,.,/,.,.
O=c1oc2ccccc2c(O)c1CN1CCCCC1,/,.,.,.,.,.
COCCCn1c(=N)c(C(=O)NCc2ccc3c(c2)OCO3)cc2c(=O)n3ccccc3nc21,.,.,.,.,.,.
CCCN1C(=O)c2ccccc2NC1c1ccc(OC)cc1OC (configuration not stated),.,.,5.07,/,.,.
CC(C)(C)OC(=O)NCCC(=O)Oc1ccc2ccc(=O)oc2c1,.,.,2.26,/,.,.
Clc1ccc(OCc2nnc3n2N=C(c2ccc4c(c2)OCCO4)CS3)c(Cl)c1,.,.,.,.,.,.
O=C(Nc1ccncc1)c1cc2ccccc2oc1=O,.,.,.,.,.,.
CCN(CC)C(=O)C(C)OC(=O)c1ccc(O)cc1 (configuration not stated),.,.,.,.,.,.
CCCCNc1cc(NC(C)=O)cc2cc(OC)c(OC)cc12,.,.,2.13,/,.,.
CCc1cc2cc3c(cc2nc1SCC(=O)Nc1cc(C)on1)OCO3,.,.,.,.,.,.
Cc1ccc(OCC(=O)Nc2ccc(O)c(C(=O)O)c2)cc1C,.,.,3.3,/,.,.
CCOc1nc(-c2ccc(C)cc2)ccc1-c1noc(-c2cccnc2)n1,.,.,2.99,.,.,.
COc1ccc(CCNC(=O)CC2Nc3ccccc3NC2=O)cc1OC (configuration not stated),.,.,.,.,.,.
COc1ccc(NC(=O)CSC2CC(=O)N(c3ccc4c(c3)OCCO4)C2=O)cc1 (configuration not stated),.,.,.,.,.,.
CCOC(=O)N1CCN(C(=O)Nc2ccc3nc(-c4ccccn4)c(-c4ccccn4)nc3c2)CC1,.,.,2.2,/,.,.
c1ccc(-c2ncnc3nc4n(c23)CCC4)cc1,.,.,.,.,.,.
Cc1nnc(SCc2ccccc2)n1N,.,.,.,.,.,26
COc1cccc(S(=O)(=O)Nc2ccc(C(=O)N3CCOCC3)cc2)c1,.,.,.,.,.,.
CC1(C)OC(=O)C2(Cc3ccccc3N3CCCCC32)C(=O)O1 (configuration not stated),.,.,.,.,.,.
COC(=O)c1[nH]c2ccc(C)cc2c1NC(=O)CCN1CCN(C2CCCCC2)CC1,.,.,2.94,.,.,.
COc1ccc(-c2c(C(F)(F)F)oc3c(CN4CCN(C)CC4)c(O)ccc3c2=O)cc1,.,.,.,.,.,.
COCCCNC(=O)CCCn1c(=O)[nH]c2ccccc2c1=O,.,.,.,.,.,.
CCC1c2ccc(C)n2CCN1C(=O)Nc1ccccc1C(=O)OC (configuration not stated),.,.,2.5,.,.,.
Cc1ccc(C)c(S(=O)(=O)Nc2ccccc2C(=O)Nc2cc(C)on2)c1,.,.,2.2,/,.,.
SMILES,MK inhibit,NADH enzymes,Fluor 339 460,DPM-DC inhibit,Abs 340nm,PMK inhibit
Cc1ccc2nc(-c3ccccn3)cc(C(=O)NC3CCN(C)CC3)c2c1,.,.,2.95,.,.,.
CCc1cc(=O)oc2cc(C)c(CN3CCCCC3)c(O)c12,.,.,.,.,.,.
CC1=C(C)SC(=C(C#N)c2nnc(N3CCOCC3)n2-c2ccccc2)S1,.,.,.,.,.,.
NC(=O)C1CCN(c2nc(-c3ccccc3)nc3ccccc23)CC1,.,.,.,.,.,.
CCOC(=O)c1sc2nc(N3CCCC3)c3c(c2c1N)CC(C)(C)OC3,.,.,3,/,.,.
CCCc1cc(=O)oc2c(CN3CCN(C)CC3)c(O)c(Cl)cc12,.,.,2.31,/,.,.

# Bioassay records from PubChem.
